“And” between values parts separate entries of the source, which are not always exact repeats. Identical values can stand only once.
How the values were obtained:
Format in all cases: functional
[1] = molecular target: Solute carrier family 2, facilitated glucose transporter member 1 (Homo sapiens) (UniProt P11166); test: ST_JUDE_LEISH: Cytotoxicity at 2uM final concentration against transgenic Leishmania Mexicana promastigotes LmGLUT1 that are glucose transport deficient and complemented with the human glucose transporter GLUT1. Activity is measured by DNA content using SYBR green in vitro
[2] = molecular target: Hexose transporter 1 (Plasmodium falciparum) (UniProt O97467); test: ST_JUDE_LEISH: Cytotoxicity at 2uM final concentration against transgenic Leishmania Mexicana promastigotes LmPfHT that are glucose transport deficient and complemented with the Plasmodium falciparum hexose transporter. Activity is measured by DNA content using SYBR green in vitro
[3] = molecular target: Glucose transporter (Leishmania mexicana) (UniProt O61059); test: ST_JUDE_LEISH: Cytotoxicity at 2uM final concentration against transgenic Leishmania Mexicana promastigotes LmGT2 that are glucose transport deficient and complemented with the L. Mexicana glucose transporter 2. Activity is measured by DNA content using SYBR green in vitro

Solute carrier family 2, facilitated glucose transporter member 1 (Homo sapiens), sequence (P11166 whole entry): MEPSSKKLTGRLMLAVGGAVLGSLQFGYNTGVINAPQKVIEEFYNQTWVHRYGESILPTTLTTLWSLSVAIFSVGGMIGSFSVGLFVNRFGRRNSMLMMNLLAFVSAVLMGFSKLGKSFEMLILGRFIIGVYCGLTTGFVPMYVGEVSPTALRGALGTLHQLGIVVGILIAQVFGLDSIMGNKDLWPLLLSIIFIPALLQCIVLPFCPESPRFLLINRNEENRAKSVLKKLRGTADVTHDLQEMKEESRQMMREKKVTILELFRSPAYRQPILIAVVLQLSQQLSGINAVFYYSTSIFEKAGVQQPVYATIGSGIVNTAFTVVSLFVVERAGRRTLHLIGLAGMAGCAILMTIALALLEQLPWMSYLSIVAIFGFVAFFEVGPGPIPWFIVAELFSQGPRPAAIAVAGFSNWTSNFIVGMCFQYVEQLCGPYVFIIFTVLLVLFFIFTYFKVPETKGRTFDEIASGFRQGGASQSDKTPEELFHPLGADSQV

Row | SMILES | inhibition [1] | inhibition [2] | inhibition [3]
1 | CCCCCCC(C)(C)c1cc(O)c2c3c(c(=O)oc2c1)CCN(Cc1ccccc1)C3 | 3.18% | 4.84% | 8.58%
2 | CCCc1cc([C@@H](O)[C@@H]2C[C@@H]3CCN2C[C@@H]3CC)c2ccccc2n1 | -0.67% | 3.99% | 0.11%
3 | COCC(=O)N(Cc1ccccc1-c1ccc(CNCCc2ccccc2)cc1)C1CCN(Cc2ccccc2)CC1 | 0.08% | 0.27% | -3.2%
4 | CC(C)CNCc1cccc(-c2cccc(CN(C(=O)NC3CCCCC3)C3CCN(Cc4ccccc4)CC3)c2)c1 | 8.3% | 4.64% | 5.98%
5 | S=C(NCCc1ccc(Cl)cc1)NC1CCC(CN2CCC(c3c[nH]c4ccccc34)CC2)CC1 (stereo unspecified) | 2.11% and -0.48% | 0.01% and 3.61% | -2.05% and -1.85%
6 | N#Cc1ccc(N(CCCO)Cc2ccccc2C(F)(F)F)cc1C(F)(F)F | -1.34% | -1.78% | -0.99%
7 | C#CCN1CCC2=C(C1)c1c(O)cc(C(C)C(C)CCc3ccc(F)cc3)cc1OC2(C)C (stereo unspecified) | 0.45% | -1.07% | -1.42%
8 | CN(C(=O)OCc1ccccc1)C1CCC(CCN2CCC3(CC2)C(=O)NCN3c2cccc(C(F)(F)F)c2)(c2ccccc2)CC1 (stereo unspecified) | 2.48% | 1.12% | 2.55%
9 | CC(C)CNCc1cccc(-c2cccc(CN(C(=O)c3cccs3)C3CCN(Cc4ccccc4)CC3)c2)c1 | 11.3% | 7.75% | 6.04%
10 | Oc1ccccc1CN1CCC(CCOC(c2ccccc2)c2ccc(Cl)cc2)CC1 (stereo unspecified) | 38.2% | 23.5% | 13.9%
11 | O=C(NC1CCC(CN2CCC(c3c[nH]c4ccccc34)CC2)CC1)[C@H]1Cc2ccccc2CN1 (stereo partly specified) | 1.47% | 2.41% | 4.44%
12 | Cc1cc(C(=O)NC2CCN(CC3(c4ccc(Cl)cc4)CCC3)CC2)on1 | 0.83% | -0.05% | 0.13%
13 | Cc1cc(NC(=O)[C@H](CC(C)C)Nc2ccc(C#N)c3ccccc23)ccc1F | 0.56% | 2.4% | -0.16%
14 | CCCCCc1cc(O)c2c(c1)OC(C)(C)c1ccncc1-2 | 0.55% | 0.66% | 3.5%
15 | CC[C@H]1CN2CC[C@H]1C[C@H]2[C@H](O)c1ccnc2ccc(O)cc12 | 0.99% | 2.1% | 1.04%
16 | CCCc1c(C(=O)NC2CCC(CN3CCC(c4c[nH]c5ccccc45)CC3)CC2)cnn1-c1c(Cl)cc(Cl)cc1Cl (stereo unspecified) | 4.74% | 3.29% | 3.07%

Row | SMILES | inhibition [1] | inhibition [2] | inhibition [3]
17 | COc1cccc(O)c1CNCC(O)c1cccc(C(F)(F)F)c1 (stereo unspecified) | 0.43% | 0.5% | 0.29%
18 | CS(=O)(=O)Nc1ccc2[nH]cc(C3CCN(CC4CCN(C(=O)/C=C/c5ccc(Cl)c(Cl)c5)CC4)CC3)c2c1 | 4.43% | 3.49% | 4.09%
19 | CC(=O)N(Cc1ccc(-c2ccc(CNCCc3ccccc3)cc2)cc1)C1CCN(Cc2ccccc2)CC1 | 1.67% | 1.69% | 1.11%
20 | CC(C)CNCc1cccc(-c2ccc(CN(C(=O)c3cccs3)C3CCN(Cc4ccccc4)CC3)cc2)c1 | 2.62% | 4.53% | 6.86%
21 | CC(=O)C1(c2ccccc2)CCN(CCC2(c3ccc(Cl)c(Cl)c3)CN(C(=O)c3cccc(Cl)c3)CCO2)CC1 (stereo unspecified) | -0.25% | -2.92% | -1.43%
22 | COC(=O)c1ccc(CC(C)NCC(O)c2cccc(Br)c2)cc1 (stereo unspecified) | -0.96% | -1.92% | 2.26%
23 | CN1CC=C(c2c[nH]c3ccc(OC(=O)c4ccccc4)cc23)C1 | 0.69% | 0.43% | 1%
24 | CC(C)CNCc1ccc(-c2ccc(CN(C(=O)NC3CCCCC3)C3CCN(Cc4ccccc4)CC3)cc2)cc1 | 7.16% | 3.25% | 6.77%
25 | Cc1[nH]c2ccccc2c1C1CCN(CC2CCC(NC(=O)/C=C/c3ccc(Cl)c(Cl)c3)CC2)CC1 (stereo unspecified) | 6.8% | 6.35% | 7.15%
26 | COc1ccc(CN2CCN(CCOC(c3ccccc3)c3ccccc3)CC2)c(O)c1 | 3.13% | 2.42% | 0.74%
27 | CN(c1cc(NC(=O)c2ccc(F)cc2)ccn1)C1CCN(Cc2cccc(F)c2)CC1 | 2.51% | 6.07% | 3.83%
28 | COc1ccc(CC(C)NCC(O)c2cccc(C(F)(F)F)c2)cc1F (stereo unspecified) | 1.15% | 1.15% | 0.11%
29 | CCCc1cc(O)c2c3c(c(=O)oc2c1)CN(C)CC3 | 0.29% | 0.97% | 1.39%
30 | Cc1[nH]c2ccccc2c1C1=CCN(CCCCC2(C)C(=O)Nc3cccc(F)c32)CC1 (stereo unspecified) | 0.46% | -0.62% | 0.65%
31 | CCOC(C(=O)OCCN(C(C)C)C(C)C)(c1ccccc1)c1ccccc1 | -0.14% | 0.41% | -0.37%
32 | O=C(C=Cc1ccccc1O)N1CCC(CN2CCC(c3c[nH]c4ccccc34)CC2)CC1 | 2.59% | 2.2% | 2.49%
